Reference: the supplement of paper PMC6555819

Test system: PPARg DBDmut IVT, anti-PPARg (DBD mutation: PPARg1 K132A/R137A, NR concentration 270 nM)
Assay: PBM binding z-score (relative to random genomic background probes); higher = stronger binding; sequences stand for … in GC…GCGATTGACAGCGTAGAATGAAGG
How it was run: (§1)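 Ligand-free nuclear receptor dimers were applied to custom Agilent 4×180K protein-binding microarrays whose double-stranded probes carried direct-repeat seeds, single-nucleotide variants, half-site ablations and random human genomic background sequences in 34-nt variable regions. Incubation lasted 1 h. Binding z-scores were computed against the random background probes from regression-normalized fluorescence.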

Sequence	PBM binding z-score
TATACAGGGTCAAAGGCCCGAGTACGAATGTCGA	0.769
TCTTGTAGCTCAAGCAGGTTAAGAAAGCCTGAGT	-0.282
TCTTGTGGATCAAAGGTTAAGAAAGCCGAAGCCT	-0.181
TCTTGTAGTTCAAGCAGGTTAAGAAAGCCTGAGT	-0.0561
CCTACTGGGCCAAAGGTCACTGATTCCAATGCTC	-0.418
TCTGCAAGGTCAACGATGGTCAGCTAATCTGCTA	-0.552
GCAGACAGGTGAAACGAAGGTAACTCAGGGTGGC	-0.484
ATCGAAAGCTCGAAGGTGAGTATACCCACCCGAA	-0.14
CATACAGGGTCAGCAAGGCCAGAGTAGGGACGGC	0.984
TCATATCGGTAAAGGTGAAAGTCGAACGATATGA	0.266
CCTTACGGGTCACTGACAGGCTATAGCATTTGGA	-0.225
GTACCAAGCTGAATAGGTCGTTGATGAGTAGGCG	-0.822
CCTGGTAGGTCAATGGTCAGCTAAAGCAGCTCGC	-0.453
CGTCCAAGGTGAGCAGGTCAGTGAAAGCGACGTG	-0.865
TCATATAGGTAAACGTGAAAGTCGAACGATATGA	1.61
TCGAGTGGGTTAGTCGGGGCATTCAGCCAACATA	-0.527
AGAATGAGGTTGTTAAGATCAGGGAATTGCGGTC	-0.016
CTCGAAAGGTCGGTTAAGGTGAGTATACGGATAA	0.287
CGTAGTTGGTCAAGGTCACACACGCTATAGGTAC	0.313
CCTGCTAGGTCAATGGTGAGCTAAAGCAGCTCGC	-0.744

Sequence	PBM binding z-score
CCTTACGTGTCAAGGTTATAGCACGGGTGGTACG	0.0662
CAAACTAGGTCAAGAGGTCAAAGTCCGCTTCCCG	1.19
TAGCCTTGGTCAGATCGGGCCAGTATACGCTATA	-1.18
CCAGACAGGTGAAAGGGAACTCAGTCTGGTACGC	-0.448
TCGAGTAGGTTACCAATGGGGCAGTCAGCTTTCT	-1.01
TCTCGTAGATCAGCAGGTTAAGAAAGCTGGCCAA	-0.513
CGTCCAAGGCCAGAGAGGTCAGTGAATGCCGAGT	-1.31
CCAGACAGGTGCGAAGGTAACTCAGCCTCGATTA	-1.77
CCTATTGGGCCAAAAAGGTCATTGATGCCGATAA	-0.558
CGTCCAAGGTCAAGGTCATTGAAAGAGACTCGAA	-0.505
ATCTCTAGGTAAAGATAGTTAAGTGAATGCAAAT	1.6
TCGTGTAGATCAAAGGTTAAGAAAGCCGAAGCCT	-0.277
ACAGACAGATGATGAAGGTAACTCAGGCTATCAT	0.707
AGAATGAGGGCAATGAGTTGATAGCACGGGTGGC	0.0242
CCTACTGGGCCACGAAAGGTCATTTATTCAGTGA	-0.0827
ACTTACGGGTCAACGAGGTTATAGAACGCGTATA	1.43
TAGCCTAGGTCATTCAGGGGCCAGTATAGAAAGC	0.357
GCTTACGGGTCAAAGGTTATAGCTTGAATAGAAT	1.02
CGAACTAGGTCATGGACAGTGAATCTCCGCACGC	1.53
CAAACTAGGTCAAAGGTCTAAGTCGAGCCAACCA	5.58

Test system: PPARg homodimer (NR concentration 180 nM)
Assay: as above
How it was run: as §1

Sequence	PBM binding z-score
TATACAGGGTCAAAGGCCCGAGTACGAATGTCGA	1.13
TCTTGTAGCTCAAGCAGGTTAAGAAAGCCTGAGT	-1.23
TCTTGTGGATCAAAGGTTAAGAAAGCCGAAGCCT	1.3
TCTTGTAGTTCAAGCAGGTTAAGAAAGCCTGAGT	0.815
CCTACTGGGCCAAAGGTCACTGATTCCAATGCTC	3.54
TCTGCAAGGTCAACGATGGTCAGCTAATCTGCTA	2.84
GCAGACAGGTGAAACGAAGGTAACTCAGGGTGGC	-0.228
ATCGAAAGCTCGAAGGTGAGTATACCCACCCGAA	-1.31
CATACAGGGTCAGCAAGGCCAGAGTAGGGACGGC	1.18
TCATATCGGTAAAGGTGAAAGTCGAACGATATGA	0.769
CCTTACGGGTCACTGACAGGCTATAGCATTTGGA	2.27
GTACCAAGCTGAATAGGTCGTTGATGAGTAGGCG	-1.1
CCTGGTAGGTCAATGGTCAGCTAAAGCAGCTCGC	2.06
CGTCCAAGGTGAGCAGGTCAGTGAAAGCGACGTG	0.43
TCATATAGGTAAACGTGAAAGTCGAACGATATGA	0.529
TCGAGTGGGTTAGTCGGGGCATTCAGCCAACATA	0.359
AGAATGAGGTTGTTAAGATCAGGGAATTGCGGTC	0.112
CTCGAAAGGTCGGTTAAGGTGAGTATACGGATAA	1.69
CGTAGTTGGTCAAGGTCACACACGCTATAGGTAC	2.32
CCTGCTAGGTCAATGGTGAGCTAAAGCAGCTCGC	0.822

Sequence	PBM binding z-score
CCTTACGTGTCAAGGTTATAGCACGGGTGGTACG	0.942
CAAACTAGGTCAAGAGGTCAAAGTCCGCTTCCCG	6.92
TAGCCTTGGTCAGATCGGGCCAGTATACGCTATA	-1.31
CCAGACAGGTGAAAGGGAACTCAGTCTGGTACGC	0.717
TCGAGTAGGTTACCAATGGGGCAGTCAGCTTTCT	-0.432
TCTCGTAGATCAGCAGGTTAAGAAAGCTGGCCAA	-0.593
CGTCCAAGGCCAGAGAGGTCAGTGAATGCCGAGT	0.821
CCAGACAGGTGCGAAGGTAACTCAGCCTCGATTA	-0.207
CCTATTGGGCCAAAAAGGTCATTGATGCCGATAA	2.26
CGTCCAAGGTCAAGGTCATTGAAAGAGACTCGAA	4.46
ATCTCTAGGTAAAGATAGTTAAGTGAATGCAAAT	0.449
TCGTGTAGATCAAAGGTTAAGAAAGCCGAAGCCT	1.21
ACAGACAGATGATGAAGGTAACTCAGGCTATCAT	0.677
AGAATGAGGGCAATGAGTTGATAGCACGGGTGGC	0.0668
CCTACTGGGCCACGAAAGGTCATTTATTCAGTGA	2.68
ACTTACGGGTCAACGAGGTTATAGAACGCGTATA	1.66
TAGCCTAGGTCATTCAGGGGCCAGTATAGAAAGC	1.37
GCTTACGGGTCAAAGGTTATAGCTTGAATAGAAT	1.88
CGAACTAGGTCATGGACAGTGAATCTCCGCACGC	1.69
CAAACTAGGTCAAAGGTCTAAGTCGAGCCAACCA	7.53
